# In the library only some 5.5% were active in any assay of this set; here they are far more common.
# ELG1 DNA repair: ELG1-dependent DNA repair inhibition; 330,000 compounds, 2.3% hits; Potency, µM (highest dose often 46.1 µM), without a hit: at the top dose activity change, negative = inhibition, usual class: inhibitors; AID 504467; HEK293T ELG1-luciferase reporter, luminescence, 16 h; DNA damage induced by 5-fluorouridine; also: potency is read from the fitted curve at half-maximal effect; nearly all actives have a fitted effect of over 55% in size
#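 Luminescence from the luciferase reporter, measured 30 min after ONE-Glo reagent at room temperature, was the read-out. Beforehand, 2,000 cells per well were exposed for 16 hr at 37 °C to 5-fluorouridine together with compound or vehicle.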
# Coupling enz: coupling enzyme interference in Giardia aldolase counter-screen; coupling enzyme system counterscreen, AmpLite Red fluorescence; activity change, negative = inhibition, % at 58.2 µM, hits read low; 290,000 compounds, 0.67% hits; AID 2472; in the data active = activity change below about -30%
#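 First, compound is pin-transferred into glyceraldehyde-3-phosphate coupling-enzyme reagent at 57.5 uM final and held 10 min at RT. Next, substrate, coupling system and AmpLite Red are added. After 20 min RT, fluorescence (525/598 nm) is read.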
# Giardia kill: Giardia lamblia killing | Giardia lamblia trophozoite viability | activity change, % at 7.66 µM, hits read low | 340,000 compounds, 0.15% hits | AID 540267; in the data active = activity change below about -80%; inconclusive = between about -30% and that limit;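 also: parasites exposed to compound for two days anaerobically before the ATP read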
#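 ATP-content bioluminescence gauges trophozoite survival. Cells (100/well) receive compound and incubate anaerobically for 48 hrs at 37 deg C; detection reagent follows for 15-30 min at room temperature.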
# Sfp inh: blocks B. subtilis Sfp PPTase activity | Q9F4F7 | Biochemical Sfp PPTase activity, qHTS | Potency, µM, for inactives: largest response in the series, negative = inhibition, actives largely listed as inhibitors | 310,000 compounds, 3.5% hits | AID 1490;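 also: the enzyme is Sfp with the accession as filed and its product quenches rhodamine fluorescence; potency is read from the fitted curve at half-maximal effect; 0% = enzyme reaction without inhibitor and -100% = no enzyme wells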
#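 Step 1, compound plus 15 nM Sfp-PPTase, 15 min, room temperature. Step 2, add rhodamine-CoA (5 uM) and BHQ-2-YbbR (12.5 uM). Step 3, read 525/598 nm fluorescence at 0 and 30 min.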
# ELG1 FLuc counter: luciferase inhibition in cell-free luciferin readout for ELG1 hits. shares compounds with ELG1 DNA repair. cell-free firefly luciferase luminescence counter-screen, ViewLux. Potency, µM (top dose mostly 46.1 µM), for inactives: top-dose activity change, negative = inhibition, most hits filed as inhibitors. 350 compounds, 3% hits; also: potency is read from the fitted curve at half-maximal effect
# ELG1 Luc conf: inhibits ELG1-dependent DNA repair in HEK293T cells, confirmed; 670 compounds, 68% hits; shares compounds with ELG1 DNA repair; AID 624248; HEK293T ELG1-luciferase levels, luminescence; cells co-treated with 5-fluorouridine; Potency, µM (doses to about 46.1 µM), inactives show at the top dose activity change, negative = inhibition, hits mostly inhibitors; also: potency is read from the fitted curve at half-maximal effect; nearly all actives have a fitted effect of over 55% in size
# ELG1-Luc MMS: MMS-stimulated human ELG1 repair inhibition, confirmed; shares compounds with ELG1 DNA repair; HEK293T luciferase-tagged ELG1 level, MMS stimulated; Potency, µM (series often up to 46.1 µM), for inactives: at the top dose activity change, negative = inhibition, actives largely listed as inhibitors; 670 compounds, 53% hits; AID 624249; also: potency is read from the fitted curve at half-maximal effect; nearly all actives have a fitted effect of over 60% in size
# ELG1 5FU viab: confirmation of ELG1 repair inhibitors: viability with 5FU | shares compounds with ELG1 DNA repair | cell viability with 5-FU, ELG1-dependent repair | Potency, µM (highest dose often 46.1 µM), for the others: at the top dose activity change, negative = viability loss, most hits filed as cytotoxic | 670 tested, under 10 active;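 also: ELG1-luc HEK293T cells cotreated with 5-fluorouridine at 10 µM final; potency is read from the fitted curve at half-maximal effect; viability measured 16 h after compound addition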
# ELG1 MMS cell: confirmation of ELG1 repair inhibitors: viability with MMS | shares compounds with ELG1 DNA repair | 670 compounds, 33% hits | Potency, µM (series often up to 46.1 µM), inactives show at the highest dose activity change, negative = viability loss, usual class: cytotoxic | Cell viability with MMS, ELG1-dependent DNA repair;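 also: ELG1-luc HEK293T cells co-treated with 10 µM MMS; potency is read from the fitted curve at half-maximal effect; viability read 16 h after compound addition; nearly all actives have a fitted effect of over 60% in size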
# ELG1 unstim viab: affects unstimulated cell viability, ELG1 hit counter-screen; shares compounds with ELG1 DNA repair; cell viability counter-screen, unstimulated, luminescence; Potency, µM (series often up to 45.9 µM), without a hit: top-dose activity change, negative = loss of viability, hits mostly cytotoxic; 900 compounds, 8% hits; AID 624252;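 also: potency is read from the fitted curve at half-maximal effect; compound exposure lasted 16 hours before reading; nearly all actives have a fitted effect of over 55% in size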
# FLuc biochem: firefly luciferase inhibition counter-screen; shares compounds with ELG1 DNA repair; purified firefly luciferase, luminescence counter-screen; Potency, µM (series often up to 57.5 µM), for inactives: at the highest dose activity, negative = inhibition, most hits filed as inhibitors; 350 compounds, 10% hits; also: potency is read from the fitted curve at half-maximal effect
# Starred values were filed as active, the others as inactive; ? = inconclusive; nt = no result shown. Unless noted, calls follow the shape of the dose curve; as a rule, active = well fitted curve in the direction sought with a large enough effect; inconclusive = small, poorly fitted or top-dose-only effect, or another doubt; inactive = no such curve, though single readings can be large; an effect the other way counts as inactive or inconclusive. Unless noted, % is scaled to controls: 0 for no effect and ±100 for the full control effect.
SMILES,ELG1 DNA repair,Coupling enz,Giardia kill,Sfp inh,ELG1 FLuc counter,ELG1 Luc conf,ELG1-Luc MMS,ELG1 5FU viab,ELG1 MMS cell,ELG1 unstim viab,FLuc biochem
COc1ccc(N2C(=O)/C(=C/c3ccc(N(C)C)o3)C(=O)NC2=S)cc1,?,-1,-28,-22%,nt,nt,nt,nt,nt,nt,nt
CC(=O)/C=C/c1ccccc1,?,nt,-25,nt,nt,nt,nt,nt,nt,nt,nt
COc1ccc(C(Nc2ccccc2)P(=O)(Oc2ccccc2)Oc2ccccc2)cc1 (stereo unspecified),?,-19,5,?,21%,7.1µM*,?,?,?,?,1%
Cc1c(C(=O)N2CCC(Cc3ccccc3)CC2)sc2ncnc(N3CCC(C)CC3)c12,0%,-2,-5,2%,2%,16µM*,?,10%,-12%,-4%,2%
C=C1C(=O)O[C@@H]2C[C@@H](C)[C@@H]3C=CC(=O)[C@@]3(C)[C@@H](O)[C@H]12,4.1µM*,4,-3,79µM*,?,?,0.0045µM*,?,0.0056µM*,2.8µM*,7.3µM*
CCCSc1ccc2nc(NC(=O)OC)[nH]c2c1,?,4,?,-5%,nt,nt,nt,nt,nt,-3%,nt
CCCCOCCCn1c(N)c(C(=O)OCCOC)c2nc3ccccc3nc21,?,-11,12,13%,nt,nt,nt,nt,nt,nt,nt
CC(C)C[C@H](NC(=O)[C@H](Cc1ccccc1)NC(=O)CNC(=O)[C@H](CO)NC(=O)[C@@H](N)Cc1ccc(O)cc1)C(=O)N[C@H](C(=O)O)[C@H](C)O,nt,nt,nt,-6%,nt,nt,nt,nt,nt,nt,nt
